Cruzain inh noDet: cruzain (T. cruzi) inhibition without detergent. P25779. purified cruzain, Z-FR-AMC fluorescence, no detergent. Potency, µM, actives largely listed as inhibitors. actives 2.3% (n = 200,000); further: nearly all actives have a fitted effect of over 40% in size
Target sequence (P25779 123-467 limits assumed): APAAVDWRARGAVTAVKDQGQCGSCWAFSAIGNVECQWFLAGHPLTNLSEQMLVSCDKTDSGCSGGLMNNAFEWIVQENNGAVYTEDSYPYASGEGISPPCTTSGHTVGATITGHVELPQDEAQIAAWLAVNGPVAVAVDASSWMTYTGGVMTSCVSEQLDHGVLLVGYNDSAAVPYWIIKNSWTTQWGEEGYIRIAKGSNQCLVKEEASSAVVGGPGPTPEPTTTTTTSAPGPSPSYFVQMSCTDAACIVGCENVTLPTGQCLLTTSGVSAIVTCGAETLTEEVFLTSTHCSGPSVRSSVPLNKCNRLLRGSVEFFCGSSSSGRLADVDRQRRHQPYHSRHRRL
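Purified cruzain at 1.5 nM, pre-incubated 15 min with compound at room temperature in 100 mM sodium acetate pH 5.5, 5 mM DTT, 0.00005% Triton X-100. Reaction started with 2 uM Z-FR-AMC; AMC fluorescence increase over 60 s gives rate.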
Cruzain inh Det: inhibitors of Trypanosoma cruzi cruzain with detergent; actives 0.43% (n = 200,000); Potency, µM, usual class: inhibitors; purified cruzain, Z-FR-AMC fluorescence, 0.01% Triton; AID 1478; P25779; further: nearly all actives have a fitted effect of over 40% in size
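Detergent-containing run (0.01% Triton X-100) in acetate buffer pH 5.5 with 5 mM DTT: enzyme at 1.5 nM final, 15 min compound preincubation at room temperature, then 2 uM Z-FR-AMC substrate. Activity taken as 60 s fluorescence increase at 360/450 nm.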
Each line names hits and unclear results; the compound was inactive in the other large screens; ! = not active in a repeat. This is a sample that favours compounds with a hit; in the whole collection about 2.6% have one here. The call rests on the fitted dose curve; in most records, active means well fitted curve in the direction sought with a large enough effect; inconclusive means small, poorly fitted or top-dose-only effect, or another doubt; inactive means no such curve, though single readings can be large; an effect the other way counts as inactive or inconclusive.

Cc1cccc(N2CCN(C(=O)c3ccc4nc(-c5ccco5)c(-c5ccco5)nc4c3)CC2C)c1 (stereo unspecified)	none
Cc1no[n+]([O-])c1COc1ccc(/C=C2\NC(=S)NC2=O)cc1	Cruzain inh noDet 32µM
O=C(CCN1CCc2ccccc2CC1)c1ccc2c(c1)OCCO2	Cruzain inh noDet 15.8µM, Cruzain inh Det inconclusive
O=C(c1ccco1)c1cc2c(ccc3ccccc32)oc1=O	none
O=C1[C@@H]2Cc3c([nH]c4ccccc34)[C@@H](c3ccccc3)N2C(=O)[C@@H]2Cc3c([nH]c4ccccc34)[C@@H](c3ccccc3)N12	Cruzain inh noDet 10µM
C=CCNc1ncnc2c1[nH]c1ccc(C)cc12	none
Cc1cccc(CSc2nc3c(c(-c4cccs4)c2C#N)CN(C)CC3)c1	none
COc1ccc(-c2nc3c(c(SCC(=O)Nc4ccccc4F)n2)Cc2cc(C)ccc2O3)cc1	none
COc1ccc(C(C(=O)NC2CCCC2)N(C(=O)c2snc(-c3ccc(F)cc3)c2N)c2ccc(F)cc2)cc1 (stereo unspecified)	Cruzain inh noDet 25µM
Cc1nnc(NC(=O)CSc2nc3ccccc3o2)s1	none
CCC(C)NC(=O)Cn1c(=O)n(-c2ccc(Cl)c(Cl)c2)c(=O)c2c(C)c(C(=O)N(CC)CC)sc21 (stereo unspecified)	none
Cc1ccc(-c2csc(Cc3nc(-c4cc5ccccc5oc4=O)cs3)n2)cc1	Cruzain inh noDet 6.31µM
O=C(Nc1ccc(O)c(-c2nc3ccccc3o2)c1)C1(c2ccccc2)CCCC1	Cruzain inh noDet 25µM
O=C(NC(Cc1ccccc1)c1nc2ccccc2[nH]1)c1ccc(Cl)c([N+](=O)[O-])c1 (stereo unspecified)	none
O=C(O)c1ccccc1-c1c2cc(Br)c(=O)cc-2oc2[c]([Hg])c(O)c(Br)cc12	Cruzain inh noDet inconclusive, Cruzain inh Det 20µM!
CCOc1ccccc1NC(=O)c1ccc2oc(=O)c(S(=O)(=O)c3ccc(F)cc3)cc2c1	none
Cc1ccccc1C(=O)Oc1cc(-c2ccc3c(c2)OCO3)cc(=O)c2c(C)oc(C)c12	Cruzain inh noDet 20µM
CCC(C)NC(=O)COC(=O)c1oc2ccccc2c1CSc1ccc(Cl)cc1 (stereo unspecified)	Cruzain inh noDet 25µM
O=C(Cc1sc(-c2ccccc2)nc1-c1ccccc1)Nc1ccc(Cl)cc1	Cruzain inh noDet inconclusive
Cc1ccc2c(c1)cc(C(=O)NCc1ccc(F)cc1)n2C	none
CC(C)c1ccc(NC(=O)c2cccn2-c2nnc(N3CCCCC3)s2)cc1	none
C=CCn1c(SCc2nc3sc4c(c3c(=O)[nH]2)CCCC4)nc2ccccc2c1=O	Cruzain inh noDet 13µM
Cc1ccc(Cl)cc1N1C(=O)N(Cc2ccc(C#N)cc2)c2ccccc2S1(=O)=O	none
COCCn1c(SCC(=O)Nc2ccc(F)c(Cl)c2)nc2c(oc3ccccc32)c1=O	none
COc1cc([N+](=O)[O-])ccc1NC(=O)N1CCN(c2cc(-c3noc(C)n3)ccc2C)CC1	none
CCc1ccc(/C=N/NC(=O)c2cc(C3CC3)nc3ccc(Br)cc23)s1	Cruzain inh noDet 25µM
CCOc1ccc(CCNC(=O)Cn2c(-c3cccs3)cc3cc(F)ccc32)cc1OCC	none
COc1ccccc1NS(=O)(=O)c1cc(NC(=O)Nc2cccc(C)c2)ccc1N1CCCCC1	Cruzain inh noDet 5.01µM
COc1cccc(Nc2ncc3nc(CCc4ccccc4)c(=O)n(C)c3n2)c1	none
Cc1ccc2nc(-c3cc(N)cc(N)c3)oc2c1	Cruzain inh noDet inconclusive
Cc1ccc(CCNC(=O)c2ccc3c(c2)N(Cc2cccc(C)c2)C(=O)c2ccccc2S3(=O)=O)cc1	Cruzain inh noDet inconclusive
COc1ccc(C(=O)Nc2nc3c(s2)CCc2cc(OC)ccc2-3)cc1	none
Cc1csc(NC(=O)CCn2c(=O)oc3ccccc32)n1	none
COc1cccc(-c2nccc(NCc3cccnc3)n2)c1	none
CCCCC(=O)Nc1nc(C)c(-c2csc(Nc3ccccc3OC)n2)s1	Cruzain inh noDet inconclusive
CCCNC(=O)C1CCC(Cn2c(=O)c3sccc3n(CC(=O)NCc3cccc(OC)c3OC)c2=O)CC1 (stereo unspecified)	none
O=C(OCC(=O)N1CCc2ccccc21)c1cccc(S(=O)(=O)N2CCCc3ccccc32)c1	Cruzain inh noDet inconclusive
COc1cccc(NC(=O)CCN2CCN(CCO)CC2)c1	none
Cc1ccc(CNC(=O)c2cccc(Nc3nc4ccccc4n4nnnc34)c2)cc1	none
COc1ccccc1/C=C(/CC(=O)NCc1ccc(F)cc1)c1nc2ccccc2s1	Cruzain inh noDet 16µM
N#Cc1ccc(Oc2nc(C#N)cc(-c3ccccc3)n2)cc1	Cruzain inh Det 14µM
COc1ccccc1NS(=O)(=O)c1cc([N+](=O)[O-])ccc1N/N=C/c1c(C)[nH]c2ccccc12	Cruzain inh noDet 7.9µM
CCOC(=O)c1sc(Nc2nc3ccc(OC)cc3s2)cc1C	Cruzain inh noDet inconclusive
O=C(Cn1c2ccccc2c(=O)c2ccccc21)N/N=C/c1ccc(N2CCCC2)c([N+](=O)[O-])c1	Cruzain inh noDet inconclusive
O=C(NCc1ccccc1)c1ccc2c(c1)N(Cc1cccc(Cl)c1)C(=O)c1ccccc1S2(=O)=O	Cruzain inh noDet inconclusive
CC1=CC(C)(C)n2c(O)c(N=NC(N)=S)c3c(C)ccc1c32	Cruzain inh noDet 20µM, Cruzain inh Det inconclusive
COc1ccc(C)cc1NC(=O)COC(=O)c1ccc(OCc2ccc(Cl)cc2Cl)c(OC)c1	Cruzain inh noDet 25.1µM
CCS(=O)(=O)N1Cc2ccccc2CC1C(=O)Nc1nnc(SCc2c(Cl)cccc2Cl)s1 (stereo unspecified)	Cruzain inh noDet 7.94µM
CC1CCN(c2ccccc2NC(=S)NC(=O)c2ccc(-c3cccc([N+](=O)[O-])c3)o2)CC1	Cruzain inh noDet 7.9µM
O=C(CCCN1C(=O)/C(=C/c2ccccc2Cl)SC1=S)Nc1ccccn1	Cruzain inh noDet inconclusive
CC(C)(C)OC(=O)N1CCC(c2c(C(=O)NCc3ccco3)cnn2-c2ccc(F)cc2F)CC1	none
c1cc2c(cc1Nc1nc(-c3ccc4c(c3)OCO4)cs1)OCCO2	Cruzain inh noDet 10µM
Cc1cc2oc(=O)cc(-c3ccccc3)c2c(C)c1-c1cccc(N)c1	Cruzain inh noDet inconclusive
C[C@H](NC(=O)OC(C)(C)C)c1nnc(SCc2c(F)cccc2Cl)o1	none
NC(=O)Cn1c(=O)n(CCCCCC(=O)NCc2ccc(F)cc2)c(=O)c2sccc21	none
CCOc1ccc(NC(=O)Cn2cc(S(=O)(=O)N3CCN(c4ccccc4F)CC3)c3ccccc3c2=O)cc1	Cruzain inh noDet 16µM
COc1ccc2nc3oc(C(=O)Nc4cccc(C(F)(F)F)c4)cc3cc2c1	none
C#CCOc1c(Cl)cc(/C=N/NC(N)=S)cc1OCC	Cruzain inh noDet 0.63µM, Cruzain inh Det 2µM
CCC(C)(C)C(=O)Nc1ncc(S(=O)(=O)c2ccc([N+](=O)[O-])cc2)s1	none
O=c1[nH]c(/C=C/c2ccccc2[N+](=O)[O-])nc2ccccc12	none
Cc1cccc2c1N(C(=O)c1ccco1)C(C)(C)c1ssc(=S)c1-2	none
COc1cccc(-n2c(=O)c3cc(OC)c(OC)cc3n(CC(=O)Nc3ccccc3)c2=O)c1	none
Nc1c(C(=O)Nc2ccc(C(F)(F)F)cc2)sc2nc(-c3cccs3)ccc12	Cruzain inh noDet inconclusive
COc1ccccc1CNC(=O)CSc1nc(=O)[nH]c2c1CCCC2	none
Cc1ccc(C(=O)NC(=S)NNS(=O)(=O)c2ccc(C)cc2)cc1	Cruzain inh Det inconclusive
O=C(Nc1nnc(-c2ccc(Cl)cc2)o1)NC1CCCCC1	Cruzain inh noDet 25µM
CCOC(=O)c1c(NC(=O)C2c3ccccc3Oc3ccccc32)sc(C)c1C	Cruzain inh noDet inconclusive
Cc1ccc(/C=C2\CCC3=C2OC(N)=C(C#N)C3c2ccc(C)cc2)cc1 (stereo unspecified)	Cruzain inh noDet 25µM
CCCCNc1nc2c(c(=O)n(C)c(=O)n2C)n1CC(O)COc1ccccc1C (stereo unspecified)	Cruzain inh noDet inconclusive
COc1cc(/C=C/C(=O)OCC(=O)Nc2cc(C(F)(F)F)ccc2N2CCOCC2)ccc1O	none
COc1ccccc1C1C2=C(N=c3s/c(=C/c4cccc(OCC(=O)O)c4)c(=O)n31)c1ccccc1CC2 (stereo unspecified)	Cruzain inh noDet inconclusive, Cruzain inh Det 28µM
COC(=O)c1c(-c2cccs2)csc1NC(=O)COc1ccc(C)cc1	none

High-throughput results (PubChem)
